Experimental data taken from PubChem BioAssay AID2280 (The Scripps Research Institute Molecular Screening Center, 2010).
Where “and” joins values, the source holds several entries; their conditions need not be identical. Equal values may be shown once. The campaign covered roughly 320,000 compounds. About 1,400 (0.44%) were called active. This is one part of a sample in which actives are shown more often than they occur.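 The calls were made as follows: active = percent inhibition above a per-plate cutoff, the plate mean of test compounds plus 3 SD (cut at about 30% in these data); inactive = the rest.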 A structure can be active in one record and inactive in another.

Molecular target: Female germline-specific tumor suppressor gld-1 (Caenorhabditis elegans) (UniProt Q17339)
Sequence (Q17339 whole entry, looked up): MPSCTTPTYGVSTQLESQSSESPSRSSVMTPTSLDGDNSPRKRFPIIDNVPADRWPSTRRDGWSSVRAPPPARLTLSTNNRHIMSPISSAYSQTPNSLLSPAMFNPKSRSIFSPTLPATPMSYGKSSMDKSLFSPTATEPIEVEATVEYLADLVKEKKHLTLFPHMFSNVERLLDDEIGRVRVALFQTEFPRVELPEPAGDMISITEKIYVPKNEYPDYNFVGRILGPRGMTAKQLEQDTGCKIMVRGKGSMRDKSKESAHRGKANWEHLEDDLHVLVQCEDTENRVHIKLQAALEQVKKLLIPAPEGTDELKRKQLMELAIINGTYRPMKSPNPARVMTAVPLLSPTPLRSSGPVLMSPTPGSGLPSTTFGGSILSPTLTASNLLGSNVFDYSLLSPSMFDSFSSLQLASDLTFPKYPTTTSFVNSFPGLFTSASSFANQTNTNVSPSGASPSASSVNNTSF
Assay: small molecules blocking C. elegans GLD-1 RNA recognition – biochemical, fluorescence polarization, primary screen (AID 2280);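 also: 0% = DMSO wells with GLD-1 and probe and 100% = wells lacking GLD-1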
Details: purified GLD-1 + fluorescein TGE RNA, at 5.96 µM, stronger effect = higher value

inhibition, 8.5% (inactive) and 48.8% (active):
COC(=O)[C@H]1[C@H]2C[C@H]3c4[nH]c5ccccc5c4CCN3C[C@@H]2CC[C@@H]1O

inhibition, inactive:
CC(=O)Nc1ccccc1Sc1ccc2c3c(cccc13)C(=O)N(c1ccc(C)cc1)C2=O 0.24%
COc1ccc(C2C(C#N)=C(N)N(c3ncn[nH]3)C3=C2C(=O)CCC3)cc1 (configuration not stated) 2.28%
O=C(CCc1ccccc1)Nc1ccc(NC(=O)C2CC2)nc1 8.07%
Cc1ccccc1SCC(=O)OCC(=O)N1CC(=O)Nc2ccccc21 1.92%
CCSc1nc2sc3c(c2c(=O)[nH]1)CC(C)(C)OC3 -5.06%
CC(Sc1nnc(-c2cccs2)n1C1CC1)C(=O)NCC1CCCO1 (configuration not stated) -1.09%
CCOC(=O)c1c(N)nn(C(=O)c2ccccc2)c1-c1ccccc1 7.39%
COc1ccc(N2C(=O)c3cccc4cccc(c34)C2=O)nn1 13.5%
CCC(C)[C@H](NC(=O)N1CCn2c1nc1ccccc12)C(=O)NCc1ccc(OC)cc1 (some centres not stated) 12.5%
O=C(CN1CCN(Cc2ccc(F)cc2Cl)C1=O)NCc1cccs1 5.83%
COc1cccc(NC(=O)CN(C)CC(=O)c2c(N)n(Cc3ccccc3)c(=O)n(C)c2=O)c1 3.38%
N[C@@H](Cc1ccccc1)C(=O)N1CCOCC1 10.2%
NNC(=O)c1oc2nc(-c3ccccc3)cc(-c3ccco3)c2c1N -23.7%
O=[N+]([O-])c1cc(S(=O)(=O)Nc2cccc(Cl)c2)ccc1N=Nc1c(O)[nH]c2ccccc12 0.17%
N#C/C(=C/c1cccc([N+](=O)[O-])c1)c1nnc2n1CCCCC2 -1.89%
O=C(OCCOCn1cc(Br)c(=O)[nH]c1=O)c1ccccc1 5.67%
COC(=O)C1=CN(Cc2ccc(OC)cc2)C=C(C(=O)OC)C1c1ccc(O)c(OC)c1 4.18%
COc1ccccc1C(=O)Nc1nc2nc(-c3ccccc3)cc(=O)n2[nH]1 0.62%
CSCCNC(=O)c1ccc2nc(Cc3ccccc3F)oc2c1 -1.35%
O=C1NC[C@@H](c2ccccc2)OC(=O)[C@H](Cc2ccc(F)cc2)CC/C=C/C[C@H]1CC(=O)N(CCO)Cc1ccccc1 3.17%
N/C(=N\OC(=O)CCn1cccc(C(F)(F)F)c1=O)c1ccc(OC(F)(F)F)cc1 -1.66%
Cc1ccc(NC(=S)NC(=O)c2ccc(-c3ccccc3)cc2)cc1 -3.26%
Cc1ccc(CNC(=O)c2ccc3c(c2)S(=O)(=O)c2ccccc2C3=O)cc1 -2.48%
C[C@H](NC(=O)c1nc[nH]c1C(=O)N[C@@H](C)C(=O)OC(C)(C)C)C(=O)OC(C)(C)C 0.74%
CCCCC1=CC2=CC(=O)C(C)(OC(=O)CC)C(=O)C2=CN1CCCOC(C)C (configuration not stated) 22.9%
O=C(COC(=O)CSc1ccccc1)Nc1ccc(F)cc1F -2.02%
C=CCN(Cc1nc(-c2cc(OC)c3c(c2)OCO3)oc1C)C1CCS(=O)(=O)C1 (configuration not stated) 3%
O=C(COC(=O)c1cc[n+]([O-])cc1)Nc1ccc(Cl)c(C(F)(F)F)c1 8.04%
O=C(NCCc1ccccc1)C1CCN(S(=O)(=O)c2ccc(Br)s2)CC1 4.67%
Cc1ccc(O)c(NC(=O)c2cc(-c3ccco3)on2)c1 1.89%
Cc1cc(N2CCN(S(=O)(=O)c3ccc(C)c(C)c3)CC2)c2ccccc2n1 1.62%
O=C(COC(=O)c1ccncc1)Nc1ccc2c(c1)OCO2 -0.85%
CCOC(=O)N1CCN(Cc2nnc(-c3ccccc3Cl)o2)CC1 -10.5%
O=C(NC1CCCC1)C(=O)c1c[nH]c2ccccc12 6.85%
CCOC(=O)C(Cc1ccccc1)NC(=O)CCC(=O)c1ccc(OC)cc1 (configuration not stated) 2.6%
Cc1ccc(-c2nnc(Nc3ccc(C(=O)N(C)C)cc3)c3ccccc23)cc1S(N)(=O)=O 6.66%
C/C(=N\N=C(N)N)c1ccc(Cl)cc1 -0.39%
O=C(C1=C(O)C(=O)N(CCOCCO)C1c1ccccn1)c1cccs1 (configuration not stated) 5.95%
COc1ccc(CNC(=O)Cc2ccc(-c3ccccc3)cc2)cc1OC 11.5%
O=C(Nc1cccc(F)c1)N1C2CCC1CC(O)(c1cccnc1)C2 (configuration not stated) -5.02%
CCNS(=O)(=O)c1ccc(CCC(=O)N2CCN(c3cc(Cl)ccc3C)CC2)cc1 1.35%
O=C(NCCSCc1ccccc1)c1ccc(Cl)c(S(=O)(=O)N2CCOCC2)c1 7.47%
N#CCc1ccc(NC(=O)c2ccccc2C(=O)Nc2ccc(CC#N)cc2)cc1 -0.7%
O=C1c2ccccc2C(=O)c2c1cccc2N1CCN(Cc2ccccc2)CC1 0.8%
NS(=O)(=O)c1ccc(N=Nc2c(O)[nH]c3ccc(Br)cc23)cc1 15.6%
COc1ccc(CCNS(=O)(=O)c2cc3c(cc2C)NC(=O)CO3)cc1OC 5.55%
CCOCCOCCC(C(=O)O)P(=O)(c1ccccc1)c1ccccc1 (configuration not stated) 6.44%
C[C@H](CO)N1C[C@H](C)[C@@H](CN(C)Cc2ccc(-c3ccccc3)cc2)Oc2ccc(NC(=O)Cn3cnnn3)cc2C1=O 2.45%
CCOC(=O)c1nc(Nc2ccc(C(=O)OC)cc2)c2ccccc2n1 -1.24%
O=C(O)c1ccc2c3c(cccc13)C(=O)N(OS(=O)(=O)c1ccccc1)C2=O 13.8%
COc1cc(NC(=O)COC(=O)c2ccc([N+](=O)[O-])s2)cc(OC)c1OC 4.4%
COc1ccccc1N1CC(C(=O)NCCN2C(=O)S/C(=C\c3cccnc3)C2=O)CC1=O (configuration not stated) 4.79%
CC/C(=N/Nc1ccccc1)c1cnnc(SC)n1 2.17%
CCOc1cc(/C=C2/N=C(c3ccc(C(C)(C)C)cc3)OC2=O)cc(Cl)c1OS(C)(=O)=O 4.12%
CC(=O)c1nnn(-c2ccc(Cl)cc2C#N)c1C 2.27%
Cc1cccc(OCC(=O)NCC(=O)N/N=C/c2ccc(N(C)C)cc2)c1 1.86%
O=C(CN1CCOC1=O)N1CCCC(Nc2ccc(F)c(F)c2)C1 (configuration not stated) -0.97%
CC(C)[C@H](NC(=O)N1CCn2c1nc1ccccc12)C(=O)NC1CC1 -3.08%
CCCCN(C(=O)CSCC(=O)Nc1ccc(OC)cc1)c1c(N)n(CCC)c(=O)[nH]c1=O 4.96%
Nc1nonc1-c1nc2ccccc2n1Cc1ccc(F)cc1 1.28%
CCOC(=O)c1cnc(SC)nc1Sc1ccc(Cl)cc1Cl 6.36%
O=C(COC(=O)c1cccc(Br)c1)Nc1cccc2c1C(=O)c1ccccc1C2=O 7.63%
O=c1cc(CO)oc(C(Nc2cccc([N+](=O)[O-])c2)c2ccccn2)c1O (configuration not stated) 25.3%
COC(=O)c1sc(-c2ccc(C(C)(C)C)cc2)cc1NC(=O)/C=C/C(=O)O -0.27%
CC1(C)CC[C@]2(C(=O)O)CC[C@]3(C)C(=CCC4[C@@]5(C)CC[C@H](O)C(C)(C)C5[C@H](O)C[C@]43C)[C@@H]2C1 (some centres not stated) 1.49%
Cc1ccc(N(Cc2cc(=O)[nH]c3ccccc23)C(=O)CCl)cc1 0.28%
CCOc1ccc(N2CC(C(=O)NCCN3C(=O)S/C(=C\c4cccnc4)C3=O)CC2=O)cc1 (configuration not stated) -0.09%
CCOC(=O)N1CCN(c2cc(C)c([N+](=O)[O-])cc2F)CC1 -3.69%
CCOc1ccc(NC(=O)c2cccc3c2C(=O)N(CC2CCCO2)C3)cc1 (configuration not stated) 2.1%
Cc1cc(C)c(S(=O)(=O)c2cc(F)ccc2C)c(=O)[nH]1 -0.88%
COc1ccc(-c2nc(CS(=O)CC(=O)NCc3ccccc3)c(C)o2)cc1OC (configuration not stated) -5.15%
COC(=O)CSc1nc2ccccc2c(=O)n1Cc1ccccc1 -3.39%
COc1ccc(OCCCn2cccc2/C=C2/C(=N)N3OC(C)=CC3=NC2=O)cc1 3.29%
O=C(COC(=O)c1ccc(F)cc1)Nc1ccc2c(c1)OCO2 0.03%

inhibition, active:
COC(=O)CCCC1=CC2=CC(=O)C(C)(OC(=O)c3cccs3)C(=O)C2=CN1c1cccc(C#N)c1 (configuration not stated) 38.1%
CCOc1cc(C2C(C(=O)OC)=CN(C3CCCC3)C=C2C(=O)OC)cc(Br)c1O 44.7%
NS(=O)(=O)c1ccc(NC(=O)COC(=O)c2c3c(nc4ccccc24)/C(=C\c2ccc4c(c2)OCO4)CCC3)cc1 105%
O=C(OCC1O[C@@H](OC(=O)c2cc(O)c(O)c(O)c2)[C@@H](OC(=O)c2cc(O)c(O)c(O)c2)[C@@H](OC(=O)c2cc(O)c(O)c(O)c2)[C@@H]1OC(=O)c1cc(O)c(O)c(O)c1)c1cc(O)c(O)c(O)c1 (some centres not stated) 34.6%
C=C1CCN([C@@H](Cc2ccccc2)C(=O)N2CCOCC2)S(=O)(=O)c2ccccc21 39.9%
CCN1CC=C2C(C#N)=C(N)C(C#N)(C#N)[C@H](c3ccoc3)[C@H]2C1 106%
Cc1ccc(CNC(=O)c2cccc3c2C(=O)c2ccc(N4CCC(C)CC4)cc2S3(=O)=O)cc1 124%
O=C1c2ccccc2-c2ncnc3c(N4CCOCC4)cc(N4CCOCC4)c1c23 47.9%
Cc1cc2ccccc2n1CCC(=O)O 50.2%
N#C/C(=C(\O)C(F)(F)F)c1nnc2n1CCCCC2 51.1%
CCCC1OC23CCCCC2C(C#N)(C#N)C1(C#N)C(=N)O3 (configuration not stated) 63.5%
Cc1cccc(N=Nc2c(O)[nH]c3ccc(F)cc23)c1 67.5%
N#CC1=C(N)C(C#N)(C#N)[C@H](c2ccsc2)[C@H]2COCC=C12 34.7%
COCCn1c(N)c(NCc2ccccc2)c(=O)[nH]c1=O 94.7%
C=CCOc1cccc(C2C(C(=O)c3ccc(C)o3)=C(O)C(=O)N2c2nnc(C)s2)c1 (configuration not stated) 91.3%
COCCOC(=O)c1sc(=S)n(CCOC)c1N 65.8%
CSc1c(SCc2ccccc2)cnn(Cc2ccccc2)c1=O 140%
